# Data taken from PubChem BioAssay (EPA / NIEHS).
# Several values for one entry are separate records, joined by “and”; a condition that tells them apart may be missing. Equal entries are not always repeated. Records with an inconclusive call do not appear. The source holds several records for some structures; these can differ, active in one and inactive in another. Activity calls are given as the source filed them. The calls were made as follows, unless noted: active = hit-call score of the fitted dose curve at least 0.9, where 1 is the maximum; inactive = score below 0.9.
# Experiments:
# [1] = molecular target: Glucocorticoid receptor (Homo sapiens) (UniProt P04150); assay: ATG_GR_TRANS: Attagene TRANS-FACTORIAL HepG2 Assay for human Glucocorticoid Receptor (GR) (AID 2282978; active = hit-call score of the fitted dose curve at least 0.9, where 1 is the maximum;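 also: activators score as hits since higher reporter transcript over DMSO is fitted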); details: HepG2 Attagene TRANS GR reporter, mRNA transcription
# Procedure, shortened: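 After 24 h incubation with test chemical, transfected HepG2 cells were lysed for RNA; reporter cDNA was amplified, FAM-labelled, HpaI-digested and sized on a capillary analyser. Signal gain relative to DMSO was scored.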
# [2] = molecular target: Oxysterols receptor LXR-beta (Homo sapiens) (UniProt P55055); assay: ATG_LXRb_TRANS: Attagene TRANS-FACTORIAL HepG2 Assay for human Liver X Receptor beta (LXRb) (AID 2282981; active = hit-call score of the fitted dose curve at least 0.9, where 1 is the maximum); details: HepG2 Attagene TRANS GAL4-LXRb reporter, mRNA
# Procedure, shortened: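 HepG2 cells transiently transfected with multiple reporter transcription units carrying chimeric NR-Gal4 proteins acting on GAL4-UAS reporters; compound exposure 24 h. Reporter mRNA quantified by RT-PCR, 6-FAM labelling, HpaI digestion and capillary electrophoresis; gain of signal versus DMSO.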
# [3] = molecular target: Hepatocyte nuclear factor 4-alpha (Homo sapiens) (UniProt P41235); assay: ATG_HNF4a_TRANS: Attagene TRANS-FACTORIAL HepG2 Assay for human Hepatocyte Nuclear Factor 4 alpha (HNF4a) (AID 2282982; active = hit-call score of the fitted dose curve at least 0.9, where 1 is the maximum); details: HepG2 HNF4a transactivation reporter, mRNA readout
# Procedure, shortened: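 HepG2 cells transiently transfected with multiplexed GAL4-UAS reporter units responsive to chimeric NR-GAL4 proteins; compound exposure 24 h. Reporter mRNA quantified by RT-PCR, 6-FAM labelling, HpaI digestion and capillary electrophoresis; gain of signal versus DMSO baseline.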
# [4] = ATG_M_06_TRANS: Attagene TRANS-FACTORIAL HepG2 Assay for M06 Transcription Factor (Internal Marker) (AID 2282983; active = hit-call score of the fitted dose curve at least 0.9, where 1 is the maximum); details: HepG2 Attagene TRANS M06 internal marker reporter
# Procedure, shortened: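 Measured by capillary electrophoresis of fluorescently labelled RT-PCR products, this endpoint reflects reporter mRNA in HepG2 cells harbouring exogenous NR-GAL4 reporter constructs after 24 h exposure, with DMSO as baseline.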
# [5] = molecular target: Transcriptional activator Myb (Homo sapiens) (UniProt P10242); assay: ATG_Myb_CIS: Attagene CIS-FACTORIAL HepG2 Assay for human Myeloblastosis (Myb) Proto-Oncogene Transcription Factor (AID 2282986); details: HepG2 Attagene CIS-FACTORIAL Myb reporter transcription; actives raise or lower the signal
# Procedure, shortened: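 After 24 h of compound dosing, total RNA from transfected HepG2 cells is reverse-transcribed and the reporter sequences amplified, labeled and separated by capillary electrophoresis. Values come from bidirectional fitting against DMSO.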
# [6] = molecular target: Nuclear respiratory factor 1 (Homo sapiens) (UniProt Q16656); assay: ATG_NRF1_CIS: Attagene CIS-FACTORIAL HepG2 Assay for human Nuclear Respiratory Factor 1 (NRF1) Orphan Gene (AID 2282987); details: HepG2 NRF1 cis-element reporter, Attagene multiplex; actives raise or lower the signal
# Procedure, shortened: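 Measured: fluorescent reporter-specific RT-PCR products from transfected HepG2 cells, separated by capillary electrophoresis. Exposure lasted 24 h. Analysis used bidirectional curve fitting with DMSO as negative control.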
# [7] = ATG_NFI_CIS: Attagene CIS-FACTORIAL HepG2 Assay for human Nuclear Factor I (NFI) (AID 2282989); details: HepG2 cis-regulatory reporter, NFI response element transcription; actives raise or lower the signal
# Procedure, shortened: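 HepG2 cells transiently transfected with cis-element-driven multiplexed reporter transcription units, dosed for 24 h. Reporter mRNA quantified by RT-PCR, fluorescent labelling, HpaI digestion and capillary electrophoresis; bidirectional fit versus DMSO baseline.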
# [8] = molecular target: Myc proto-oncogene protein (Homo sapiens) (UniProt P01106); assay: ATG_Myc_CIS: Attagene CIS-FACTORIAL HepG2 Assay for human Myelocytomatosis (Myc) Proto-Oncogene Transcription Factor (AID 2282990); details: HepG2, Attagene cis-reporter transcription factor activity; actives raise or lower the signal
# Procedure, shortened: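 DMSO-normalised, bidirectionally fitted reporter mRNA signal. HepG2 cells transfected with cis reporter constructs, treated 24 h; transcripts detected by RT-PCR, 6-FAM primer extension and CE.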
# [9] = ATG_NF_kB_CIS: Attagene CIS-FACTORIAL HepG2 Assay for human Nuclear Factor Kappa B (NF-kB) (AID 2282991); details: HepG2 Attagene cis-factorial NF-kB reporter mRNA; actives raise or lower the signal
# Procedure, shortened: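 Fluorescence of labelled RT-PCR products separated by capillary electrophoresis gives reporter mRNA levels from transfected HepG2 cells exposed 24 h; values are fitted in both directions relative to DMSO.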
# [10] = ATG_NRF2_ARE_CIS: Attagene CIS-FACTORIAL HepG2 Assay for human Nuclear Factor Erythroid 2 Related Factor 2 (NFR2) response to Antioxidant Response Elements (ARE) (AID 2282992); details: HepG2 Attagene ARE/NRF2 reporter, transcription factor activity; actives raise or lower the signal
# Procedure, shortened: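 Cis-factorial assay: transfected HepG2 reporter library, 24 h dosing, mRNA readout via RT-PCR/CE; DMSO-referenced bidirectional analysis.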
# [11] = ATG_Oct_MLP_CIS: Attagene CIS-FACTORIAL HepG2 Assay for human Octamer-Binding Transcription Factor (Oct) (AID 2282993); details: HepG2 Attagene cis-factorial Oct reporter, mRNA; actives raise or lower the signal
# Procedure, shortened: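 HepG2 cells transiently transfected with cis-promoter-driven multiplexed reporter transcription units, dosed for 24 h. Reporter mRNA quantified by RT-PCR, fluorescent labelling, HpaI digestion and capillary electrophoresis; bidirectional fits versus DMSO baseline.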
# [12] = molecular target: Cellular tumor antigen p53 (Homo sapiens) (UniProt P04637); assay: ATG_p53_CIS: Attagene CIS-FACTORIAL HepG2 Assay for human p53 Transcription Factor (AID 2282994); details: HepG2 p53 cis-element reporter, Attagene mRNA; actives raise or lower the signal
# Procedure, shortened: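 Using HepG2 hepatoma cells carrying cis-acting multiplexed reporters, mRNA induction is detected after a 24 h exposure. Gain- and loss-of-signal responses are fitted relative to DMSO-treated cells.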
# [13] = BSK_3C_TissueFactor: BioMAP Diversity Plus: 3C Assay for Tissue Factor Biomarker Activity (AID 2282997); details: BioMAP 3C HUVEC, tissue factor biomarker readout; actives raise or lower the signal
# Procedure, shortened: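 Values derive from bidirectional curve fitting against DMSO of Tissue Factor ELISA signals, taken 24 h after dosing primary human umbilical vein endothelial cells.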
# [14] = BSK_3C_uPAR: BioMAP Diversity Plus: 3C Assay for Urokinase-type plasminogen activator receptor (uPAR) Biomarker Activity (AID 2282998); details: BioMAP 3C HUVEC, uPAR biomarker ELISA; actives raise or lower the signal
# Procedure, shortened: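 Human umbilical vein endothelial primary cells were exposed to test chemical for 24 h. Cell-surface uPAR was then quantified by ELISA, and responses were fitted bidirectionally against DMSO as negative control and baseline.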
# [15] = BSK_3C_VCAM1: BioMAP Diversity Plus: 3C Assay for Vascular cell adhesion molecule 1 (VCAM1) Biomarker Activity (AID 2282999); details: BioMAP 3C HUVEC, VCAM1 ELISA, cytokine-stimulated; actives raise or lower the signal
# Procedure, shortened: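 Human umbilical vein endothelial cells were dosed with compound for 24 h, after which cell-surface VCAM-1 was quantified by ELISA. Bidirectional curve fitting used DMSO as negative control and activity baseline.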
# [16] = ATG_M_32_TRANS: Attagene TRANS-FACTORIAL HepG2 Assay for M32 Transcription Factor (Internal Marker) (AID 2282984; active = hit-call score of the fitted dose curve at least 0.9, where 1 is the maximum;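 also: transcript level of a background control reporter unit measured by RT-PCR and capillary electrophoresis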); details: HepG2 Attagene TRANS M32 internal marker reporter
# Procedure, shortened: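 HepG2 cells transiently transfected with multiple GAL4-UAS reporter transcription units, dosed for 24 hours; reporter mRNA quantified by RT-PCR, 6-FAM primer extension, HpaI digestion and capillary electrophoresis. Gain-of-signal fitted versus DMSO baseline; internal background-control marker.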
# [17] = molecular target: Nuclear receptor subfamily 4 group A member 2 (Homo sapiens) (UniProt P43354); assay: ATG_NURR1_TRANS: Attagene TRANS-FACTORIAL HepG2 Assay for human Nuclear Receptor Related Protein 1 (NURR1) (AID 2282985; active = hit-call score of the fitted dose curve at least 0.9, where 1 is the maximum); details: HepG2 Attagene TRANS reporter, mRNA readout
# Procedure, shortened: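 HepG2 cells transiently transfected with GAL4-UAS reporter units and chimeric NR-Gal4 constructs; chemical exposure 24 h. Reporter mRNA quantified by RT-PCR, fluorescent labelling and capillary electrophoresis; gain of signal fitted relative to DMSO baseline.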
# [18] = molecular target: Estrogen-related receptor gamma (Homo sapiens) (UniProt P62508); assay: ATG_ERRg_TRANS: Attagene TRANS-FACTORIAL HepG2 Assay for human Estrogen-Related Receptor gamma (ERRg) (AID 2282977; active = hit-call score of the fitted dose curve at least 0.9, where 1 is the maximum;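 also: hits increase reporter signal over DMSO so potencies reflect activators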); details: HepG2 Attagene TRANS reporter, ERRg transactivation
# Procedure, shortened: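 HepG2 cells transiently transfected with multiplexed GAL4-UAS reporter units and chimeric NR-Gal4 constructs were exposed to test chemicals for 24 h. Reporter mRNA was measured by RT-PCR, 6-FAM primer extension, HpaI digestion and capillary electrophoresis; gain-of-signal versus DMSO.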
# [19] = molecular target: Bile acid receptor (Homo sapiens) (UniProt Q96RI1); assay: ATG_FXR_TRANS: Attagene TRANS-FACTORIAL HepG2 Assay for Farnesoid X Receptor (FXR) (AID 2282979; active = hit-call score of the fitted dose curve at least 0.9, where 1 is the maximum;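 also: hits raise reporter mRNA above DMSO so AC50 marks FXR activation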); details: HepG2 Attagene TRANS FXR-GAL4 reporter transcription
# Procedure, shortened: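 Chimeric FXR-GAL4 activity in transiently transfected human HepG2 liver cells is scored as induction of reporter mRNA after 24 h of dosing. Detection uses RT-PCR with fluorescent labelling and capillary electrophoresis, with DMSO serving as baseline.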
# Sequence of Myc proto-oncogene protein (Homo sapiens) (P01106 whole entry, looked up): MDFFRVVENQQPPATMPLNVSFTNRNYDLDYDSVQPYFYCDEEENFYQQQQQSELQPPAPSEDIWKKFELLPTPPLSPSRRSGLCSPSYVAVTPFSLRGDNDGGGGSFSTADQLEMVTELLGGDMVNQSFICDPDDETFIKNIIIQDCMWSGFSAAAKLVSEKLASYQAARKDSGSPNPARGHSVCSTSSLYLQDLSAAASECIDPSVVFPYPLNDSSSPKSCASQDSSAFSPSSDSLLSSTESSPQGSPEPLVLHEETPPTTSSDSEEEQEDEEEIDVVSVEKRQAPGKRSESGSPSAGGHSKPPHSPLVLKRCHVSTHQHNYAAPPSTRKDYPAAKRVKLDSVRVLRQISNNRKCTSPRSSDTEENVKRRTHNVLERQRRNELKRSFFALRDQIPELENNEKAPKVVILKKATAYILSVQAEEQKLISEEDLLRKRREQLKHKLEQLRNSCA
# Sequence of Bile acid receptor (Homo sapiens) (Q96RI1 whole entry, looked up, the tested form may be a part): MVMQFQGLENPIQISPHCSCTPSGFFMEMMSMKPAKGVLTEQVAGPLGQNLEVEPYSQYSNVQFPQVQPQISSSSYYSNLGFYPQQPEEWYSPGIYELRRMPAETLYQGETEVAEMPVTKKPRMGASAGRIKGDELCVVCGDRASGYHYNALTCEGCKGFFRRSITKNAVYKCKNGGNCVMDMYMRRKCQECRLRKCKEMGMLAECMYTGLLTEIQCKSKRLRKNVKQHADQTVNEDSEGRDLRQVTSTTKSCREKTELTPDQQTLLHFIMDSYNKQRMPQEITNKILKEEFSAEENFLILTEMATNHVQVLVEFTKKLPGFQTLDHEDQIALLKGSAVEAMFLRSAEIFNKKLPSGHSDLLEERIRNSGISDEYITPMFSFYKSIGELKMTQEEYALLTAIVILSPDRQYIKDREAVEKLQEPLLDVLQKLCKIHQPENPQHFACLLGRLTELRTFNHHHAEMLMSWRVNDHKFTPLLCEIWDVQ
# Sequence of Oxysterols receptor LXR-beta (Homo sapiens) (P55055 whole entry, looked up, the tested form may be a part): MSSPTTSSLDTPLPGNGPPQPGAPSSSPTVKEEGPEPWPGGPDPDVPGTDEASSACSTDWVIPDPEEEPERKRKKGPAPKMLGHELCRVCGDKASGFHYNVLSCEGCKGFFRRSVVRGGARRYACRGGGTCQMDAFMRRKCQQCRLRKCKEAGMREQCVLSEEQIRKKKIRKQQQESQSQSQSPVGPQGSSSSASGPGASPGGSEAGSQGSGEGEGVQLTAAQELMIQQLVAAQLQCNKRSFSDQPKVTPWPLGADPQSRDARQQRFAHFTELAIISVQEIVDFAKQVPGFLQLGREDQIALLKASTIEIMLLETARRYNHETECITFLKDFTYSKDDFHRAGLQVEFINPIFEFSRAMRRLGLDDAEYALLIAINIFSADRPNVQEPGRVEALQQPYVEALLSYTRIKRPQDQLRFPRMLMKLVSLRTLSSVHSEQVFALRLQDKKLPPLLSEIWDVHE
# Sequence of Cellular tumor antigen p53 (Homo sapiens) (P04637 whole entry, looked up): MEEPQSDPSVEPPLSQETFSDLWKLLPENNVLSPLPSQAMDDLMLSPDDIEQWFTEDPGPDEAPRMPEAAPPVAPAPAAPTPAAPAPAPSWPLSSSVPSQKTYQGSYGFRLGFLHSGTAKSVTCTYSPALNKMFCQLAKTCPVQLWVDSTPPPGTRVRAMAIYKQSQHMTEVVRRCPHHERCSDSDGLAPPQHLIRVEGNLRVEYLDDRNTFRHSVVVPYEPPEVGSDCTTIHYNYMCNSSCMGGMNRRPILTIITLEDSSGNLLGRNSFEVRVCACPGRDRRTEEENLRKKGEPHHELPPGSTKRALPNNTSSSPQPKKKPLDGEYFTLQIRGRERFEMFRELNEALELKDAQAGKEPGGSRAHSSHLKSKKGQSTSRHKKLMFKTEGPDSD
# Sequence of Nuclear respiratory factor 1 (Homo sapiens) (Q16656 whole entry, looked up): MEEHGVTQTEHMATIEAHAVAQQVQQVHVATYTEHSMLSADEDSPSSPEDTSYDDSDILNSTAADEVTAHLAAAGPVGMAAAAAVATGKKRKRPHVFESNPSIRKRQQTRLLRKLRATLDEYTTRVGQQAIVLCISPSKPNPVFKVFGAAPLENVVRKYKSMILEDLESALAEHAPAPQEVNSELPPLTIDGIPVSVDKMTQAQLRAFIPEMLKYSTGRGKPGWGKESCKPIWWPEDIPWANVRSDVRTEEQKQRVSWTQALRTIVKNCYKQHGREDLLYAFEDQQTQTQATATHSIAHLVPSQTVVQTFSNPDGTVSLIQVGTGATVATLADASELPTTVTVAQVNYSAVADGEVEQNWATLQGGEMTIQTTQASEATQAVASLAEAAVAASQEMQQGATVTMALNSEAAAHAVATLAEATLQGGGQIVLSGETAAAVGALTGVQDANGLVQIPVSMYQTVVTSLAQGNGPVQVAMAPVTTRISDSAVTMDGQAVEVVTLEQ
# Sequence of Nuclear receptor subfamily 4 group A member 2 (Homo sapiens) (P43354 whole entry, looked up, the tested form may be a part): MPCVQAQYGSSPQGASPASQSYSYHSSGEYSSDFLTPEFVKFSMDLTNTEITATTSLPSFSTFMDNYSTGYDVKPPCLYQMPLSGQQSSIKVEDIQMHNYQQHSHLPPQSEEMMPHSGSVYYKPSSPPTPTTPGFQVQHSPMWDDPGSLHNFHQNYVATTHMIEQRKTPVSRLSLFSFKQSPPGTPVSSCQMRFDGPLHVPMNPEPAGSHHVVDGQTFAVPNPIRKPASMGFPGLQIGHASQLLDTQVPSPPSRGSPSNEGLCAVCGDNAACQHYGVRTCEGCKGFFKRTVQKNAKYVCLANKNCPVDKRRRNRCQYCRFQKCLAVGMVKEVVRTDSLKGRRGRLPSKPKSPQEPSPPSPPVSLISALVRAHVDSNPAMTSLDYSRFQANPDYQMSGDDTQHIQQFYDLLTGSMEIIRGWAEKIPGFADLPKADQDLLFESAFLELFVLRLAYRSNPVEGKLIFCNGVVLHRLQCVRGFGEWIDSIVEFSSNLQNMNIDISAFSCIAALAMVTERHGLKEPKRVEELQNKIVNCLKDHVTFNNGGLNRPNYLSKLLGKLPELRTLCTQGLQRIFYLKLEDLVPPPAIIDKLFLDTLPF
# Sequence of Transcriptional activator Myb (Homo sapiens) (P10242 whole entry, looked up): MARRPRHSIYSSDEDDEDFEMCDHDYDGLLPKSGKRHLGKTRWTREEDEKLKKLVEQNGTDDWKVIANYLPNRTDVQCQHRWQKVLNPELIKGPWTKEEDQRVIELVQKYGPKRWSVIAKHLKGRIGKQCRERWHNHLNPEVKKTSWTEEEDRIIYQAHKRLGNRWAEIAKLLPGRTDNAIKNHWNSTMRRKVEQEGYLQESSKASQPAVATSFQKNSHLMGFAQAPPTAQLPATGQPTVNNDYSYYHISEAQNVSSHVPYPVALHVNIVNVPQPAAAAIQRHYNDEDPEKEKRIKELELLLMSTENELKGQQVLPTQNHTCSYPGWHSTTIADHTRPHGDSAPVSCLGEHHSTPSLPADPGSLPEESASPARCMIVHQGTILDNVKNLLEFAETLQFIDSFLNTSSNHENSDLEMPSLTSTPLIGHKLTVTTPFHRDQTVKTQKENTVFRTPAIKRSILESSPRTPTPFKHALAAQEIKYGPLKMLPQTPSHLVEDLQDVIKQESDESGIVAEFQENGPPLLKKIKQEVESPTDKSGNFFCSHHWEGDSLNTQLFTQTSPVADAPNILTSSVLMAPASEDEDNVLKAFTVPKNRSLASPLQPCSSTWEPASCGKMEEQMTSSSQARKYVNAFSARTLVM
# Sequence of Glucocorticoid receptor (Homo sapiens) (P04150 whole entry, looked up): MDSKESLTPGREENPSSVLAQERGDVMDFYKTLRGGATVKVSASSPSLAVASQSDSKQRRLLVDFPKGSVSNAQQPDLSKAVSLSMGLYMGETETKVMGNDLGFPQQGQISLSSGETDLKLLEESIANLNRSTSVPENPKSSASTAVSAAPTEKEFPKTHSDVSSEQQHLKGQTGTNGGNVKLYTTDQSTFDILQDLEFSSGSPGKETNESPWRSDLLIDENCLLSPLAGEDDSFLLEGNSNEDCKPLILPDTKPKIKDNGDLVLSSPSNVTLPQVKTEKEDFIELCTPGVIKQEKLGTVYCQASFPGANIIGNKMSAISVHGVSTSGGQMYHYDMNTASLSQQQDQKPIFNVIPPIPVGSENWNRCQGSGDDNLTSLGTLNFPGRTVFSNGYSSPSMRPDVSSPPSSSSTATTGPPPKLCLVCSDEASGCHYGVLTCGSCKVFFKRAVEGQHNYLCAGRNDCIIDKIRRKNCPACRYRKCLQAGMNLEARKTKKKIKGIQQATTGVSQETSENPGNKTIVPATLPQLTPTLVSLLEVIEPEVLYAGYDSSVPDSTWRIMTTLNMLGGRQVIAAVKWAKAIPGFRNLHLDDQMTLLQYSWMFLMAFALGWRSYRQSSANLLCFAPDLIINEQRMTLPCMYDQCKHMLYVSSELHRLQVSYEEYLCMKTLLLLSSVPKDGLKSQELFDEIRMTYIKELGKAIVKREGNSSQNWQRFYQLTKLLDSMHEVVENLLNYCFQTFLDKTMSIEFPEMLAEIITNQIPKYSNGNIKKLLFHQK
# Sequence of Hepatocyte nuclear factor 4-alpha (Homo sapiens) (P41235 whole entry, looked up, the tested form may be a part): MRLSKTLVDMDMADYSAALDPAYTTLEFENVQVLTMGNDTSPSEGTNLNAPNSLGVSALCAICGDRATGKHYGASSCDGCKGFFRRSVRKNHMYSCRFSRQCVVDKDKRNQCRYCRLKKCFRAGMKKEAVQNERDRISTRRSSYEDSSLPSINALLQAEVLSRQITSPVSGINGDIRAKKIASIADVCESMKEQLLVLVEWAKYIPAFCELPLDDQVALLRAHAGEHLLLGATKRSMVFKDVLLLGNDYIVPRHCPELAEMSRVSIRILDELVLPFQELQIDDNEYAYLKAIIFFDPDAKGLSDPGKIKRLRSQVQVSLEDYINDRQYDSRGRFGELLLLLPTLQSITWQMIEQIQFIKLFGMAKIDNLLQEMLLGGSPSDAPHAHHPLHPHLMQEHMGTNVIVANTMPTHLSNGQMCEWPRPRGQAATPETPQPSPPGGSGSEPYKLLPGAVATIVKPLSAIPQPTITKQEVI
smiles,measurement,setting,value
CCCCNC(=O)n1c(NC(=O)OC)nc2ccccc21,outcome,[1],inactive
same,outcome,[2],inactive
same,outcome,[3],inactive
same,outcome,[4],inactive
same,outcome,[5],inactive
same,outcome,[6],inactive
same,outcome,[7],inactive
same,outcome,[8],inactive
same,outcome,[9],inactive
same,outcome,[10],inactive
same,outcome,[11],inactive
same,outcome,[12],inactive
same,outcome,[13],inactive
same,AC50,[14],6.89 µM (active)
same,outcome,[15],inactive
CCOC(=O)CC(SP(=S)(OC)OC)C(=O)OCC (stereo unspecified),outcome,[1],inactive
same,outcome,[2],inactive
same,outcome,[3],inactive
same,outcome,[4],inactive
same,outcome,[16],inactive
same,outcome,[17],inactive
same,outcome,[5],inactive
same,outcome,[6],inactive
same,outcome,[7],inactive
same,outcome,[8],inactive
same,outcome,[9],inactive
same,AC50,[10],25.1 µM (active) and 19.6 µM (active)
same,AC50,[11],133 µM (active) and 24 µM (active)
same,outcome,[12],inactive
same,outcome,[13],inactive
same,AC50,[14],5.14 µM (active)
O=C(O)c1nc(Cl)ccc1Cl,outcome,[1],inactive
same,outcome,[2],inactive
same,outcome,[4],inactive
same,outcome,[16],inactive
same,outcome,[17],inactive
same,outcome,[5],inactive
same,outcome,[6],inactive
same,outcome,[7],inactive
same,outcome,[8],inactive
same,outcome,[10],inactive
same,outcome,[11],inactive
same,outcome,[12],inactive
same,outcome,[13],inactive
same,outcome,[14],inactive
CC1=C(C(=O)Nc2ccccc2)SCCO1,outcome,[18],inactive
same,outcome,[19],inactive
same,outcome,[2],inactive
same,outcome,[4],inactive
same,outcome,[16],inactive
same,outcome,[5],inactive
same,outcome,[6],inactive
same,outcome,[7],inactive
same,outcome,[8],inactive
same,AC50,[10],16.6 µM (active)
same,outcome,[11],inactive
same,outcome,[12],inactive
same,outcome,[13],inactive
same,outcome,[14],inactive
same,outcome,[15],inactive
Oc1ccccc1-c1ccccc1,outcome,[2],inactive
same,outcome,[3],inactive
same,outcome,[4],inactive
same,outcome,[16],inactive
same,outcome,[17],inactive
same,outcome,[5],inactive
same,outcome,[6],inactive
same,outcome,[7],inactive
same,AC50,[8],50 µM (active)
same,outcome,[8],inactive
same,AC50,[10],32.7 µM (active) and 26.2 µM (active)
same,AC50,[11],50 µM (active)
same,outcome,[11],inactive
same,outcome,[12],inactive
same,outcome,[13],inactive
same,outcome,[14],inactive
C=CC1(C)OC(=O)N(c2cc(Cl)cc(Cl)c2)C1=O (stereo unspecified),outcome,[1],inactive
same,outcome,[19],inactive
same,outcome,[3],inactive
same,outcome,[4],inactive
same,outcome,[16],inactive
same,outcome,[17],inactive
same,outcome,[5],inactive
same,outcome,[6],inactive
same,outcome,[7],inactive
same,outcome,[8],inactive
same,outcome,[9],inactive
same,outcome,[10],inactive
same,outcome,[11],inactive
same,outcome,[12],inactive
same,outcome,[13],inactive
same,outcome,[14],inactive
CCCC1COC(Cn2cncn2)(c2ccc(Cl)cc2Cl)O1 (stereo unspecified),outcome,[1],inactive
same,outcome,[2],inactive
same,outcome,[3],inactive
same,outcome,[4],inactive
same,outcome,[16],inactive
same,outcome,[17],inactive
same,outcome,[5],inactive
same,outcome,[6],inactive
same,outcome,[7],inactive
same,outcome,[8],inactive
same,outcome,[9],inactive
same,AC50,[10],27.1 µM (active)
same,outcome,[10],inactive
same,AC50,[11],8.1 µM (active)
same,outcome,[11],inactive
same,outcome,[12],inactive
same,outcome,[13],inactive
same,outcome,[14],inactive
